In PubChem BioAssay (NCI):
This is part of a sample that, as a whole, favours compounds with a hit. Of some 83,000 tested, about 20% had one in any assay.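 Activity criterion: percent growth below 10, measured after cells in 96-well plates were exposed to a single compound concentration for 48 hours.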 Values without a mark were called inactive. Active and inactive are the calls of the source.

Key:
Experiment in all cases: NCI-60 one-dose screen, 48 h (100 = growth as untreated, 0 = no growth, -100 = all killed)
Conditions in all cases: 10 µM unless noted
SR leukemia = system: SR leukemia
RPMI-8226 leukemia = system: RPMI-8226 leukemia
OVCAR-8 ovarian = system: OVCAR-8 ovarian
OVCAR-5 ovarian = system: OVCAR-5 ovarian
OVCAR-4 ovarian = system: OVCAR-4 ovarian
SK-OV-3 ovarian = system: SK-OV-3 ovarian
IGROV1 ovarian = system: IGROV1 ovarian
OVCAR-3 ovarian = system: OVCAR-3 ovarian
HS 578T breast = system: HS 578T breast
NCI/ADR-RES ovarian = system: NCI/ADR-RES ovarian

SMILES	growth (SR leukemia)	growth (RPMI-8226 leukemia)	growth (OVCAR-8 ovarian)	growth (OVCAR-5 ovarian)	growth (OVCAR-4 ovarian)	growth (SK-OV-3 ovarian)	growth (IGROV1 ovarian)	growth (OVCAR-3 ovarian)	growth (HS 578T breast)	growth (NCI/ADR-RES ovarian)
c1cc(N2CCCC2)c2nc(-c3[nH]ncc3Nc3ncnc4[nH]ccc34)[nH]c2c1	5.49% (active)	-7.49% (active)	1.75% (active)	-9.59% (active)	-13.6% (active)	-8.07% (active)	-17.9% (active)	-14% (active)	-4.25% (active)	-21.1% (active)
Cc1cc2nc3c4cc(N)ccc4n(CCN(C)C)c3nc2cc1C	-0.184% (active)	-7.46% (active)	13.7%	18.5%	14.6%	18.4%	3.64% (active)	22.3%	41.8%	2.88% (active)
CN1CCN(c2ccc3nc(-c4[nH]ncc4Nc4ncnc5[nH]ccc45)[nH]c3c2)CC1	-6.78% (active)	101%	7.18% (active)	6.49% (active)	-10.9% (active)	12.6%	0.386% (active)	-0.64% (active)	15.8%	80.4%
O=S(=O)(NCCNc1cc(-c2cn(-c3ccccc3)nc2-c2cccc(O)c2)ccn1)c1ccc(Br)cc1	5.3% (active)	13%	25%	50%	40.7%	45.8%	49.6%	34.7%	24.8%	25.5%
COC(=O)[C@]12CC[C@@H](C(C)=O)[C@@H]1[C@H]1CC[C@@H]3[C@@]4(C)C/C(=C/c5cccnc5)C(=O)C(C)(C)[C@@H]4CC[C@@]3(C)[C@]1(C)CC2	12.3%	2.88% (active)	38.7%	114%	26.7%	93.7%	85.8%	49%	74.8%	52.5%
CC1(C)C(=O)/C(=C\c2ccco2)C[C@]2(C)[C@H]3CC[C@@H]4[C@@H](C(=O)/C=C/c5ccco5)CC[C@@]4(C)[C@]3(C)CC[C@@H]12	71%	75.5%	80.5%	115%	83.6%	109%	96.2%	95.2%	77.8%	95.1%
CCOC(=O)c1ccc2c(c1)[n+](=O)c(C(=O)C1CCCS1)c(C(F)(F)F)n2[O-] (stereo not given)	-42.8% (active)	-45.3% (active)	-36.4% (active)	-79.8% (active)	-83.3% (active)	-97.6% (active)	-60.3% (active)	-96.6% (active)	-10.8% (active)	-70.4% (active)
CSc1ccc(N(C)c2nc(C)nc3c2CCC3)cc1	1.95% (active)	23.5%	12%	33.2%	38.2%	19.5%	31.3%	5.43% (active)	29.8%	8.05% (active)
N#CC1=C(N)Oc2ccc3ccccc3c2C1c1ccccc1 (stereo not given)	25.1%	21.8%	49.8%	55.8%	73.6%	47.2%	25.5%	18.4%	23.8%	8.41% (active)
N#Cc1c(-c2ccc(O)cc2)c2c(N)nn(-c3ccccc3)c2[nH]c1=O	115%	101%	105%	105%	113%	102%	93%	110%	104%	102%
COc1cc(/C=C/c2cc(/C=C/c3ccc(O)c(OC)c3)n(-c3ccccc3)c(=O)n2)ccc1O	30.7%	50.7%	79.1%	113%	61.3%	90.7%	87%	72.3%	69.6%	97.7%
Nc1c2c(nc3ccc(Br)cc13)CC(c1ccccc1)CC2=O (stereo not given)	27.1%	17.8%	44.7%	49.2%	68.7%	63.6%	36.7%	14.7%	30.9%	11%
CCN1CCN(C(=O)[C@@]2(C)CC[C@]3(C)CC[C@]4(C)C(=CC(=O)[C@@H]5[C@@]6(C)CC[C@H](OC7C[C@@H](O)[C@@H](O)C(C)O7)C(C)(C)[C@@H]6CC[C@]54C)[C@@H]3C2)CC1 (stereo not given in full)	-4.66% (active)	-25.7% (active)	12.3%	9.86% (active)	0.113% (active)	113%	26.5%	105%	87.5%	47%
COc1cc2c(cc1-c1c(C)noc1C)ncc1nc(C3CCC(F)(F)CC3)n([C@@H](C)COC(F)F)c12	24.7%	17.3%	46.1%	61.9%	43.2%	7.59% (active)	48.9%	39%	8.57% (active)	40.8%
COc1ccc(C(=O)c2ccc(C)cc2)c(OC)c1OC	56.6%	88.7%	90.4%	93%	99.7%	79.3%	71.6%	66.7%	86.9%	45.2%
Cc1cc(C=O)c(C)c2c1[nH]c1ccccc12	85.5%	93.9%	93%	62.4%	87.8%	106%	97.6%	108%	107%	94.2%
C[C@H]1OC(=O)/C=C/[C@@H](O)[C@@H](O)CCCCCCCC[C@@H]1O	118%	101%	89.6%	95.6%	101%	94.9%	103%	109%	101%	98.1%
COc1ccccc1-n1cnc(N)c1C(=O)c1cc(OC)c(OC)c(OC)c1	30.2%	30.9%	61.8%	79.1%	65.9%	48.2%	45.5%	-21.3% (active)	-12.8% (active)	55.1%
Nc1nc(Br)nc2c1ncn2C1CC(O)C(CO)O1 (stereo not given)	52.2%	73.5%	35.9%	76.3%	81.9%	94.2%	96.3%	80.9%	91.7%	22.3%
Fc1ccc2c(c1)c(-c1nc(-c3c[nH]c4ncccc34)cs1)cn2CCCN1CCCCC1	-34.7% (active)	-21.1% (active)	76.9%	88.3%	70.6%	94.4%	45.7%	61.7%	75.1%	74.1%
Brc1ccc2c(c1)c(-c1nc(-c3c[nH]c4ncccc34)cs1)cn2CCCN1CCCCC1	-47.5% (active)	-47.9% (active)	1.18% (active)	32.3%	48.4%	63.1%	6.09% (active)	-64.3% (active)	52.1%	13.4%
Cn1cc(-c2csc(-c3cn(CCCN4CCCCC4)c4ccccc34)n2)c2cccnc21	-50.7% (active)	-35.9% (active)	-68.4% (active)	92.9%	-48.2% (active)	94.7%	79.6%	-80.9% (active)	67.5%	-25% (active)
c1ccc(-c2nc(Nc3ccc(-c4nc5ccccc5[nH]4)cc3)nc(N3CCOCC3)n2)cc1	8.94% (active)	-22.6% (active)	-50.4% (active)	0.632% (active)	-47.2% (active)	-30.3% (active)	-38.1% (active)	-73.4% (active)	-39.9% (active)	-60.8% (active)
O=C1c2cc3c(cc2-c2c1c1ccc(F)cc1c(=O)n2CCCN1CCOCC1)OCO3	4.41% (active)	46.1%	47%	78.9%	78.5%	20.1%	77.5%	85.7%	100%	36.6%
COC(=O)[C@]12CC[C@@H](C)[C@H](C)[C@@H]1C1=CC(=O)[C@@H]3[C@@]4(C)C[C@@H](OC(C)=O)[C@H](OC(C)=O)[C@@](C)(COC(C)=O)[C@@H]4C(=O)C[C@@]3(C)[C@]1(C)CC2	29.1%	3.4% (active)	10.4%	84.4%	60.4%	76.4%	61.4%	40.2%	75.9%	13.2%
CCN(CC)c1ccc(/C=C/c2cc(C)c3ccccc3n2)cc1	43.6%	65.6%	75.1%	92.4%	82.8%	57.7%	54.1%	37.1%	93.8%	15.9%
